Measurements taken from PubChem BioAssay (Tox21).
Where “and” joins values, the source holds several entries; their conditions need not be identical. Equal values may be shown once. Records with an inconclusive call do not appear. Entries that show only a call come without a potency. Where a structure was tested more than once in an assay, its records may differ in their call. Calls of active or inactive are those of the source. Unless noted, calls follow the shape of the dose curve; as a rule, active = well fitted curve in the direction sought with a large enough effect in the repeat runs; inconclusive = weak or mixed curves; inactive = no such curve, though single readings can be large; an effect the other way counts as inactive or inconclusive.

Experiments:
[1] = qHTS assay to identify small molecule agonists of the AP-1 signaling pathway - cell viability counter screen (AID 1159525; calls by dose curve; also: nearly all actives have a fitted effect of over 55% in size; also: potency is read from the fitted curve at half-maximal effect)
Outline: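 Luminescent ATP readout (Cell Titer Glo, 30 min RT), normalised to DMSO and tetra n-octyl ammonium bromide controls. Cells were ME-180 AP-1-bla in 0.5% dialyzed FBS Opti-MEM, with a 5 h, 37 °C compound exposure.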

[2] = target: Nuclear receptor subfamily 1 group I member 3 (Homo sapiens) (UniProt Q14994); test: qHTS assay to identify small molecule antagonists of the constitutive androstane receptor (CAR) signaling pathway (AID 1224838);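 also: HepG2 cells stably expressing hCAR with CYP2B6 luciferase reporter stimulated by CITCO; nearly all actives have a fitted effect of over 40% in size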; also: potency is read from the fitted curve at half-maximal effect
Outline: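 Quantitative HTS in double-stable HepG2-CYP2B6-hCAR cells. After 4 h plating, cells get compound (15 concentrations) and CITCO at 50 nM final, incubate 24 h at 37 C, then ONE-Glo luminescence is read.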

[3] = qHTS assay to identify small molecule agonists of the estrogen related receptor signaling pathway with the pleiotropic PPARgamma coactivator (PGC) from Tox21 10K library (AID 1224842); also: nearly all actives have a fitted effect of over 15% in size
Outline: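 Luminescence from One-Glo (30 min, room temperature) measured after PGC/ERR cells had 18 h at 37 C with pinned compound (23 nL in DMSO). Cells had been seeded at 2,000 per well and pre-incubated 6 h.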

[4] = qHTS RealTime-Glo MT Cell Viability Assay in HepG2 cells - 40 hour (AID 1224870); also: nearly all actives have a fitted effect of over 50% in size; also: potency is read from the fitted curve at half-maximal effect
Outline: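 Real-time viability: cells seeded at 600 per well together with NanoLuc and cell-permeant prosubstrate, compounds added after 5 h incubation. Luminescence tracked at 0, 8, 16, 24, 32 and 40 h of exposure.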

[5] = qHTS RealTime-Glo MT Cell Viability Assay in HEK293 cells - 40 hour (AID 1224874); settings: RealTime-Glo luminescence; max response: stronger effect = lower value; also: nearly all actives have a fitted effect of over 50% in size; also: potency is read from the fitted curve at half-maximal effect
Outline: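 qHTS format; HEK293 cells with NanoLuc/prosubstrate reagent, 37 C/5% CO2 for 5 h pre-dosing; compounds 23 nL in DMSO; luminescence at each time point reflects viable cells.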

[6] = A CellTox Green Cytotoxicity Assay to monitor cytotoxicity in HepG2 cells - 16 hour (AID 1224876); also: nearly all actives have a fitted effect of over 45% in size
Outline: (§1)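 Continuous culture of HepG2 cells with a membrane-impermeant DNA dye; rising fluorescence marks dead cells. Compound exposure lasted up to 40 h at 37 C, with reads every 8 h from 0 h.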

[7] = qHTS RealTime-Glo MT Cell Viability Assay in HepG2 cells - 32 hour (AID 1224877); also: nearly all actives have a fitted effect of over 55% in size; also: potency is read from the fitted curve at half-maximal effect
Outline: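 Viability was tracked continuously by NanoLuc luminescence from prosubstrate reduced by living HepG2 cells, at successive time points over 40 h of compound exposure. Cells with reagent were preincubated 5 h at 37 °C before compound addition.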

[8] = A CellTox Green Cytotoxicity Assay to monitor cytotoxicity in HepG2 cells - 8 hour (AID 1224890); also: nearly all actives have a fitted effect of over 45% in size
Outline: as §1

[9] = qHTS assay to identify small molecule antagonists of the estrogen receptor alpha (ER-alpha) signaling pathway using the BG1 cell line in the presence of 0.1 nM 17-beta-estradiol - cell viability counter screen (AID 1259241); also: nearly all actives have a fitted effect of over 40% in size; also: potency is read from the fitted curve at half-maximal effect
Outline: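 CellTiter-Fluor read (30 min, 37C) on ER-alpha/ERE-luc VM7Luc4E2 cells; 22 hr compound treatment; agonist 0.1 nM E2 final; same-well multiplex.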

[10] = qHTS assay to identify small molecule HDAC inhibitors - cell viability counter screen (AID 1259365); also: series mostly up to about 92 µM; nearly all actives have a fitted effect of over 50% in size
Outline: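 To flag cytotoxic hits, 1,500 wild-type HCT-116 cells per well, plated the day before, receive test compounds for 2hr at 37 C before CellTiter-Glo reagent and a luminescence read.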

[11] = qHTS assay to identify small molecule agonists of the sonic hedgehog signaling (Shh) pathway - cell viability counter screen (AID 1259366); also: nearly all actives have a fitted effect of over 50% in size; also: potency is read from the fitted curve at half-maximal effect
Outline: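 Fluorescence from CellTiter-Fluor reports live cells in this counter screen. NIH/3T3-derived Gli1-Luc reporter cells receive test compounds for 24hr at 37C; reagent goes in at 23hr.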

[12] = qHTS assay to identify small molecule antagonists of the sonic hedgehog signaling (Shh) pathway (AID 1259369; calls by dose curve; also: nearly all actives have a fitted effect of over 45% in size; also: potency is read from the fitted curve at half-maximal effect)
Outline: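 Screening used 3T3Gli1-Luc cells at 2,000 per well, compounds delivered in DMSO, and conditioned medium as agonist stimulus; plates incubated 24hr at 37 C and 5% CO2 before a 30min luciferase step.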

[13] = qHTS assay to identify small molecule agonists or antagonists of the thyroid stimulating hormone receptor (TSHR) signaling pathway - wild type cell line counter screen (AID 1259384; calls by dose curve)
Outline: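 Counter screen in untransfected Hek293: compounds (15-point titration, triplicate) plus phosphodiesterase inhibitor Ro20-1724 added after 18 h plating; 30 min RT. Intracellular cAMP via competitive d2/cryptate immunoassay, 1 h incubation.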

[14] = qHTS assay to identify small molecule antagonists of the TGF-beta/Smad signaling pathway - cell viability counter screen (AID 1346824); also: nearly all actives have a fitted effect of over 50% in size; also: potency is read from the fitted curve at half-maximal effect
Outline: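 Cytotoxicity counter-screen run in the same wells as the beta-lactamase Smad reporter read: CellTiter-Glo luminescence after 30 min at room temperature. HEK 293T SBE-bla cells had 5 hr compound exposure at 37 C with TGF-beta1 (0.25 ng/mL stock).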

[15] = qHTS assay to identify small molecule agonists of the TGF-beta/Smad signaling pathway (AID 1346859; active = well fitted activation curve with a large enough effect in the signal ratio in the repeat runs, not every such curve was filed as active; the % refers to the signal ratio; also: series mostly up to about 77 µM)
Outline: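 Beta-lactamase reporter activity downstream of Smad binding elements was measured in stably transfected HEK 293T cells; compounds were incubated for 5 hr, substrate for 2 hr at room temperature.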

[16] = target: Cytochrome P450 1A2 (Homo sapiens) (UniProt P05177); test: Cytochrome P450 Family 1 Subfamily A Member 2 (CYP1A2) small molecule antagonists: luciferase reporter qHTS assay (AID 1671199); also: nearly all actives have a fitted effect of over 50% in size; also: potency is read from the fitted curve at half-maximal effect
Outline: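 Signal from luciferin formed by CYP1A2 from a proluciferin substrate is read as luminescence, expressed in relative luminescence units. Compounds sit with enzyme 10 min, NADPH-driven reaction runs 1 h, all at room temperature.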

[17] = A CellTox Green Cytotoxicity Assay to monitor cytotoxicity in HEK293 cells - 40 hour (AID 1224871); also: nearly all actives have a fitted effect of over 45% in size; also: potency is read from the fitted curve at half-maximal effect
Outline: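 Each value comes from one timepoint of a single continuous run in which HEK293 cells with CellTox Green were exposed to compound for up to 40 h at 37 C, dye fluorescence rising with cell death.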

[18] = qHTS assay to identify small molecule antagonists of the androgen receptor (AR) signaling pathway using the MDA cell line in the presence of 0.5 nM R1881 - cell viability counter screen (AID 1259242); also: nearly all actives have a fitted effect of over 45% in size; also: potency is read from the fitted curve at half-maximal effect
Outline: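 Fluorescence from CellTiter-Fluor, which reports protease activity of live cells, was read 30 min after reagent addition to MDA-kb2 cells that had been incubated 16 hr with compound and 0.5 nM R1881.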

[19] = qHTS assay to identify small molecule agonists of the estrogen receptor alpha (ER-alpha) signaling pathway in the presence of an antagonist - cell viability counter screen (AID 1259386);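 also: cells exposed to compounds for 22 h at 37 °C before the viability read; nearly all actives have a fitted effect of over 30% in size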; also: potency is read from the fitted curve at half-maximal effect
Outline: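 Fluorescent CellTiter-Fluor viability signal from VM7Luc4E2 cells, with the reagent added during the final hour of a 22hr compound exposure at 37C in the presence of 10.0nM ICI-182,780.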

[20] = target: Voltage-gated inwardly rectifying potassium channel KCNH2 (Homo sapiens) (UniProt Q12809); test: Human Ether-a-go-go-Related Gene (hERG) channel small molecule antagonists: fluorescence cell-based qHTS assay (AID 1671200); also: nearly all actives have a fitted effect of over 50% in size; also: potency is read from the fitted curve at half-maximal effect
Outline: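 Cell line hERG-U2OS; dye FluxOR II, 1 h RT dark; Tl+ stimulus; ex 480/em 540 nm, read each second for 2 min.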

Sequence of Voltage-gated inwardly rectifying potassium channel KCNH2 (Homo sapiens) (Q12809 whole entry, looked up): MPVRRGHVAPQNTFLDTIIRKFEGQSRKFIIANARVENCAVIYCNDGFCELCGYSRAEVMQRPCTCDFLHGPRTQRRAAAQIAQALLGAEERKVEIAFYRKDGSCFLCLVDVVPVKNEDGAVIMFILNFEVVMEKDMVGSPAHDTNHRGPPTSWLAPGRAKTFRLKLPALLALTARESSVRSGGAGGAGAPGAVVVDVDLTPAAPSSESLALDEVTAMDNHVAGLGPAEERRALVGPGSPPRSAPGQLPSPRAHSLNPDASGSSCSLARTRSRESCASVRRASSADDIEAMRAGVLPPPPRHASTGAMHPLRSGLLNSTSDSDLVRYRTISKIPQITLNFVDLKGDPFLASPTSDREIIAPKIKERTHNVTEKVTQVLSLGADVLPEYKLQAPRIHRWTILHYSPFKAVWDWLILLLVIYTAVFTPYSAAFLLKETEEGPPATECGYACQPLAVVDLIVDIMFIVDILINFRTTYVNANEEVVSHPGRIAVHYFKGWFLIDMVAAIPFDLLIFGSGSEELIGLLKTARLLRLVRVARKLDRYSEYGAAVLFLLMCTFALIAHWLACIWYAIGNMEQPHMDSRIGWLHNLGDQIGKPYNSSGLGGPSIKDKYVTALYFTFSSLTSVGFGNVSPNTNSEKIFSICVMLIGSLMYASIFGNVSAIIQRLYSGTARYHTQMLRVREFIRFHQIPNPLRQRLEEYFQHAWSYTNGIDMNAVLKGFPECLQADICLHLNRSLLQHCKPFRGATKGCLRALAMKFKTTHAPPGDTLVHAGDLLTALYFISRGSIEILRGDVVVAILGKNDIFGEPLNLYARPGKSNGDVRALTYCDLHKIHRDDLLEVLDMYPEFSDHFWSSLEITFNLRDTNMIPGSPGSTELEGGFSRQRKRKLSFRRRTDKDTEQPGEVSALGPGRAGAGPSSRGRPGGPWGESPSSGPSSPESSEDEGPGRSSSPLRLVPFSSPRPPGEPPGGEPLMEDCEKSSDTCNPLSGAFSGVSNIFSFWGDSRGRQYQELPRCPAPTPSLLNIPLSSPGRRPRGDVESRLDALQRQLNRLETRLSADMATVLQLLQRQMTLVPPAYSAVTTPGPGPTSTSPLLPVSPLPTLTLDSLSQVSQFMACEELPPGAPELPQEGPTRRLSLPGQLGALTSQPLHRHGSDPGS
Sequence of Nuclear receptor subfamily 1 group I member 3 (Homo sapiens) (Q14994 whole entry, looked up): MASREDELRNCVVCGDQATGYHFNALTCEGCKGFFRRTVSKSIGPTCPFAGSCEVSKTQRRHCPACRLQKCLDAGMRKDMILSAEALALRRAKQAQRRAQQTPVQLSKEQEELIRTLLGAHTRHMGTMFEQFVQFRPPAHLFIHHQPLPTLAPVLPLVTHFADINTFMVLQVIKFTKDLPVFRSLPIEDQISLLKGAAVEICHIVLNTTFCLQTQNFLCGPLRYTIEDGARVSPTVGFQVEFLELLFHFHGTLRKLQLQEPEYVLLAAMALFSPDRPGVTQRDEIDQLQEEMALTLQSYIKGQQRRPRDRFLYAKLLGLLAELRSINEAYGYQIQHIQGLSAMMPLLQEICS
Sequence of Cytochrome P450 1A2 (Homo sapiens) (P05177 whole entry, looked up): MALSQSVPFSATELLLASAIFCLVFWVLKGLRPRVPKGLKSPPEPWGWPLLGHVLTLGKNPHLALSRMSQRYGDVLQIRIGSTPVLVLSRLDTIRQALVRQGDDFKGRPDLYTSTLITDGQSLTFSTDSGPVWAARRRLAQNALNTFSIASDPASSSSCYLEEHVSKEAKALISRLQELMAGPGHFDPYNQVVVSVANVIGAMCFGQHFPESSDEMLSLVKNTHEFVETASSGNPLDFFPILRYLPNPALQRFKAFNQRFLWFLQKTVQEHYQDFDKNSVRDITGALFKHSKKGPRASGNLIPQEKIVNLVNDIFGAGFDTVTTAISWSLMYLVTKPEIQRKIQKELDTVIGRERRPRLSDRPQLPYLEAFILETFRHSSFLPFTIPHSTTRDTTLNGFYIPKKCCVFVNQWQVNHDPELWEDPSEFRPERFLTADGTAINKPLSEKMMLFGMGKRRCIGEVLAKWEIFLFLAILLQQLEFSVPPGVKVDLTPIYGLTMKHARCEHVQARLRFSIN

Cc1cc(C(C)(C)c2ccc(O)c(C)c2)ccc1O
Potency [1]: inactive
Potency [2]: inactive
Potency [3]: inactive
Potency [4]: inactive
Potency [5]: 20.8 µM (active)
Potency [6]: inactive
Potency [7]: inactive
Potency [8]: inactive
Potency [9]: inactive
outcome [10]: inactive
Potency [11]: 58.2 µM (active)
Potency [12]: 16.4 µM (active)
outcome [13]: inactive
Potency [14]: inactive
outcome [15]: inactive
Potency [16]: 33.9 µM (active)

C[C@]12CC[C@@H](O)C[C@@H]1CC[C@@H]1[C@@H]2CC[C@]2(C)C(=O)CC[C@@H]12
Potency [1]: 49 µM (active)
Potency [4]: inactive
Potency [17]: 49 µM (active)
Potency [5]: 24.5 µM (active)
Potency [6]: inactive
Potency [7]: inactive
Potency [8]: inactive
Potency [9]: inactive
Potency [18]: inactive
outcome [10]: inactive
Potency [11]: inactive
Potency [12]: 19.3 µM (active)
Potency [19]: inactive
Potency [14]: inactive
outcome [15]: inactive
Potency [20]: inactive

O=C1C(I)=CC(=C(c2cc(I)c(O)c(I)c2)c2ccccc2C(=O)O)C=C1I
Potency [2]: inactive
Potency [4]: inactive
Potency [17]: inactive
max response [5]: -8.4% (inactive)
Potency [6]: inactive
Potency [7]: inactive
Potency [8]: inactive
Potency [9]: inactive
Potency [18]: inactive
outcome [10]: inactive
Potency [11]: inactive
outcome [13]: inactive
Potency [19]: inactive
Potency [14]: inactive
outcome [15]: inactive
Potency [16]: inactive
Potency [20]: inactive

COc1ccc(C(c2ccc(OC)cc2)C(Cl)(Cl)Cl)cc1
Potency [2]: inactive
Potency [3]: inactive
Potency [4]: inactive
Potency [17]: inactive
Potency [5]: 52.6 µM (active)
Potency [6]: inactive
Potency [8]: inactive
Potency [9]: inactive
Potency [18]: inactive
outcome [10]: inactive
Potency [11]: inactive
Potency [12]: 21.6 µM (active)
outcome [13]: inactive
Potency [14]: inactive
outcome [15]: inactive
Potency [16]: 25 µM (active)

CO/C=C(/C(=O)OC)c1ccccc1Oc1cc(Oc2ccccc2C#N)ncn1
Potency [2]: inactive
Potency [3]: inactive
Potency [4]: inactive
Potency [17]: 4.9 µM (active)
Potency [5]: 33.8 µM (active)
Potency [6]: inactive
Potency [8]: inactive
Potency [18]: 24.3 µM (active)
outcome [10]: inactive
Potency [12]: 0.327 µM (active)
outcome [13]: inactive
Potency [19]: 21.7 µM (active)
Potency [14]: 34.7 µM (active)
Potency [16]: 41.4 µM (active)
Potency [20]: inactive

CCc1cccc(C)c1N
Potency [3]: inactive

CN1CSC(=S)N(C)C1
Potency [2]: 3.84 µM (active) and 7.67 µM (active)
Potency [3]: inactive
Potency [4]: 12.3 µM (active)
Potency [17]: 6.88 µM (active) and 12.3 µM (active)
Potency [5]: 13.7 µM (active) and 21.8 µM (active)
Potency [6]: inactive
Potency [7]: 15.4 µM (active)
Potency [8]: inactive
Potency [9]: 17.1 µM (active)
outcome [10]: inactive
Potency [11]: 2.42 µM (active) and 6.09 µM (active)
Potency [12]: 342 nM (active) and 1.08 µM (active)
outcome [13]: inactive
Potency [19]: inactive
Potency [14]: inactive
outcome [15]: inactive
Potency [16]: inactive and 39.8 µM (active)
Potency [20]: inactive

COc1ccccc1[N+](=O)[O-]
Potency [3]: inactive

Nc1ccc(Cl)cc1Cl
Potency [3]: inactive

Clc1ccccc1-c1ccccc1Cl
Potency [4]: inactive
Potency [17]: 31.4 µM (active)
Potency [6]: inactive
Potency [7]: inactive
Potency [8]: inactive
Potency [9]: inactive
Potency [18]: inactive
outcome [10]: inactive
Potency [11]: inactive
Potency [12]: inactive
Potency [19]: inactive
Potency [14]: inactive
outcome [15]: inactive
Potency [16]: inactive
Potency [20]: 27.9 µM (active)

O=[N+]([O-])c1cccc(Cl)c1Cl
Potency [3]: inactive

Oc1c(Cl)ccc(Cl)c1Cl
Potency [2]: inactive
Potency [3]: inactive
